# Reference: ChEMBL document CHEMBL2218924, “A broad activity screen in support of a chemogenomic map for kinase signalling research and drug discovery” (Biochem J, 2013)
# Molecular target: T1, Serine/threonine-protein kinase Nek3 (Homo sapiens) (UniProt P51956)
# T1 sequence (whole entry): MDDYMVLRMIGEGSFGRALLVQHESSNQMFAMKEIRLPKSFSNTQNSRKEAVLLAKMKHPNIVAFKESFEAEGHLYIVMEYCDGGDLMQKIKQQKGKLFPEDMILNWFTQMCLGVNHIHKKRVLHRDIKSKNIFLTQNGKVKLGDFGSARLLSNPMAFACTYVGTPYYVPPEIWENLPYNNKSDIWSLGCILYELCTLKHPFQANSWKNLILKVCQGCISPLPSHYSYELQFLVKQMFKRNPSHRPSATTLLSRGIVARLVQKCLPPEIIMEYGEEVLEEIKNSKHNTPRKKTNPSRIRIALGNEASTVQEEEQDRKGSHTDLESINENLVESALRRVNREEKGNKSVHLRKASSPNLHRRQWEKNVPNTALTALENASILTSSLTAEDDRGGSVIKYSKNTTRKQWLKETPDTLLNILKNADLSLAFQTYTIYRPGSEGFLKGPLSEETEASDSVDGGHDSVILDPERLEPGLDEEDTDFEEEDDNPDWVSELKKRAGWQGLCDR
# Settings: at 10 µM
row,SMILES,residual activity [%]
1,CO[C@H]1C[C@@H]2CC[C@@H](C)[C@@](O)(O2)C(=O)C(=O)N2CCCC[C@H]2C(=O)O[C@H]([C@H](C)C[C@@H]2CC[C@@H](O)[C@H](OC)C2)CC(=O)[C@H](C)/C=C(\C)[C@@H](O)[C@@H](OC)C(=O)[C@H](C)C[C@H](C)/C=C/C=C/C=C/1C,64
2,Nc1nc(Nc2ccc(S(N)(=O)=O)cc2)nn1C(=S)Nc1c(F)cccc1F,3
3,O=C1NC(=O)/C(=C\c2ccc3nccnc3c2)S1,81
4,COc1ccc(CNc2nc(N(CCO)CCO)nc3c2ncn3C(C)C)cc1,90
5,COc1ccc(C(=O)Nc2sc3c(c2C(N)=O)CCCC3)cc1OC,72
6,O=C(Nc1cccc(Nc2cc(Nc3cccc(C(F)(F)F)c3)ncn2)c1)C1CC1,63
7,Oc1ccc(Nc2nc(-c3ccc(Cl)cc3)cs2)cc1,111
8,COc1ccc(OC)c2c(=S)c3ccccc3[nH]c12,91
9,O=C1Nc2cc(Br)ccc2/C1=C1/Nc2ccccc2/C1=N\O,70
10,Nc1cccc(-c2cc3c(Oc4cccc(O)c4)ncnc3[nH]2)c1,23
11,Oc1n[nH]c2nnc(-c3c(-c4ccccc4)nn4ccccc34)cc12,103
12,COc1cccc(-c2cc(=O)c3ccccc3o2)c1N,101
13,Cc1nc2cc3nc(-c4cccs4)cnc3cc2n1C,104
14,O=Nc1c(-c2c(O)[nH]c3ccccc23)[nH]c2ccccc12,94
15,O=C1c2ccccc2-[n+]2ccc3c([nH]c4ccccc43)c21,90
16,CNc1cc2c(Nc3cccc(Br)c3)ncnc2cn1,63
17,O=c1cc(-c2cccc3c2Sc2ccccc2S3)oc(N2CCOCC2)c1,99
18,C[C@@H](N)[C@H]1CC[C@H](C(=O)Nc2ccncc2)CC1,120

row,SMILES,residual activity [%]
1,Cc1nc(-c2ccccc2)c(-c2ccncc2)o1,114
2,CCC(=O)Nc1ccc2ncnc(Nc3cccc(Br)c3)c2c1,98
3,Cn1cnc2cc3c(Nc4cccc(Br)c4)ncnc3cc21,74
4,CC(C)n1cnc2/c(=N/c3cccc(Cl)c3)nc(NCCO)[nH]c21,68
5,Oc1c2ccccc2c2c3c(cccc13)N=N2,79
6,COc1cc2ncnc(Nc3ccc(O)c(Br)c3)c2cc1OC,81
7,N#C/C(=C(\N)Sc1ccc(N)cc1)c1ccccc1C(F)(F)F,103
8,CCOc1cc2ncnc(Nc3cccc(Br)c3)c2cc1OCC,88
9,O=C1NC(=O)c2c1c1c3ccccc3[nH]c1c1[nH]c3cc(Br)ccc3c21,92
10,CC#CC(=O)Nc1cc2c(Nc3ccc(F)c(Cl)c3)ncnc2cn1,84
11,NC(=O)c1ccc2[nH]c(-c3ccc(Oc4ccc(Cl)cc4)cc3)nc2c1,91
12,O=C(Nc1cccc(Nc2nccc(Nc3cccc(C(F)(F)F)c3)n2)c1)C1CC1,33
13,O=c1c2ccccc2[nH]c(=S)n1CCN1CCC(=C(c2ccc(F)cc2)c2ccc(F)cc2)CC1,42
14,Ic1cccc(CSc2nnc(-c3ccncc3)o2)c1,84
15,O=C1NC(=O)/C(=C/c2ccc3c(c2)OC(F)(F)O3)S1,88
16,Cc1ccc(NC2=CC(=O)c3sc(C)nc3C2=O)cc1,101
17,CC(=O)O/N=C1\C(=C2\C(=O)Nc3cc(Br)ccc32)Nc2ccccc21,84

# Molecular target: Serine/threonine-protein kinase tousled-like 2 (Homo sapiens) (UniProt Q86UE8)
# Settings: at 1 µM
# Chain of Serine/threonine-protein kinase tousled-like 2 (Homo sapiens) (Q86UE8 whole entry, looked up): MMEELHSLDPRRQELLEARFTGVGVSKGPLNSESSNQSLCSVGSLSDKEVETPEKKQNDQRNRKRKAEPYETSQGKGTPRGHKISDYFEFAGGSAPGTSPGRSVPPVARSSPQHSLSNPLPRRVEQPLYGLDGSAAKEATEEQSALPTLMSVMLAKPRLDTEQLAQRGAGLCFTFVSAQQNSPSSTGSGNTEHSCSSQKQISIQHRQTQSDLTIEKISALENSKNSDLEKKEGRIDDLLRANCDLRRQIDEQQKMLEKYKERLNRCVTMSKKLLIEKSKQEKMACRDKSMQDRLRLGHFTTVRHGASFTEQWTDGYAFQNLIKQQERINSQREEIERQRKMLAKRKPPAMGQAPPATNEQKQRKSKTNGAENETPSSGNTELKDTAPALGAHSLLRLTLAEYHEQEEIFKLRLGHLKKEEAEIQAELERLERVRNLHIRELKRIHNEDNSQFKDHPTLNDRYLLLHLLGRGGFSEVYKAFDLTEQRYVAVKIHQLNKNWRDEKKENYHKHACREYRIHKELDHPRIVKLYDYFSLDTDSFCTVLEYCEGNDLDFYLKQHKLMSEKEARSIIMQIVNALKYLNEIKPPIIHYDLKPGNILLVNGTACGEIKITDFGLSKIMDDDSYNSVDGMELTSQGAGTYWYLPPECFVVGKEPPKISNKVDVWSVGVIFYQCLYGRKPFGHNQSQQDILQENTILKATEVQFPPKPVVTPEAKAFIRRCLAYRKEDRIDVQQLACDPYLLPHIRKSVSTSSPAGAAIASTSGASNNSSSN
row,SMILES,residual activity [%]
1,CO[C@H]1C[C@@H]2CC[C@@H](C)[C@@](O)(O2)C(=O)C(=O)N2CCCC[C@H]2C(=O)O[C@H]([C@H](C)C[C@@H]2CC[C@@H](O)[C@H](OC)C2)CC(=O)[C@H](C)/C=C(\C)[C@@H](O)[C@@H](OC)C(=O)[C@H](C)C[C@H](C)/C=C/C=C/C=C/1C,92
2,Nc1nc(Nc2ccc(S(N)(=O)=O)cc2)nn1C(=S)Nc1c(F)cccc1F,4
3,O=C1NC(=O)/C(=C\c2ccc3nccnc3c2)S1,103
4,COc1ccc(CNc2nc(N(CCO)CCO)nc3c2ncn3C(C)C)cc1,83
5,COc1ccc(C(=O)Nc2sc3c(c2C(N)=O)CCCC3)cc1OC,95
6,O=C(Nc1cccc(Nc2cc(Nc3cccc(C(F)(F)F)c3)ncn2)c1)C1CC1,102
7,Oc1ccc(Nc2nc(-c3ccc(Cl)cc3)cs2)cc1,104
8,COc1ccc(OC)c2c(=S)c3ccccc3[nH]c12,84
9,O=C1Nc2cc(Br)ccc2/C1=C1/Nc2ccccc2/C1=N\O,81
10,Nc1cccc(-c2cc3c(Oc4cccc(O)c4)ncnc3[nH]2)c1,90
11,Oc1n[nH]c2nnc(-c3c(-c4ccccc4)nn4ccccc34)cc12,83
12,COc1cccc(-c2cc(=O)c3ccccc3o2)c1N,98
13,Cc1nc2cc3nc(-c4cccs4)cnc3cc2n1C,107
14,O=Nc1c(-c2c(O)[nH]c3ccccc23)[nH]c2ccccc12,60
15,O=C1c2ccccc2-[n+]2ccc3c([nH]c4ccccc43)c21,80
16,CNc1cc2c(Nc3cccc(Br)c3)ncnc2cn1,99
17,O=c1cc(-c2cccc3c2Sc2ccccc2S3)oc(N2CCOCC2)c1,96
18,C[C@@H](N)[C@H]1CC[C@H](C(=O)Nc2ccncc2)CC1,93

row,SMILES,residual activity [%]
1,Cc1nc(-c2ccccc2)c(-c2ccncc2)o1,106
2,CCC(=O)Nc1ccc2ncnc(Nc3cccc(Br)c3)c2c1,103
3,Cn1cnc2cc3c(Nc4cccc(Br)c4)ncnc3cc21,103
4,CC(C)n1cnc2/c(=N/c3cccc(Cl)c3)nc(NCCO)[nH]c21,82
5,Oc1c2ccccc2c2c3c(cccc13)N=N2,71
6,COc1cc2ncnc(Nc3ccc(O)c(Br)c3)c2cc1OC,86
7,N#C/C(=C(\N)Sc1ccc(N)cc1)c1ccccc1C(F)(F)F,98
8,CCOc1cc2ncnc(Nc3cccc(Br)c3)c2cc1OCC,98
9,O=C1NC(=O)c2c1c1c3ccccc3[nH]c1c1[nH]c3cc(Br)ccc3c21,85
10,CC#CC(=O)Nc1cc2c(Nc3ccc(F)c(Cl)c3)ncnc2cn1,102
11,NC(=O)c1ccc2[nH]c(-c3ccc(Oc4ccc(Cl)cc4)cc3)nc2c1,86
12,O=C(Nc1cccc(Nc2nccc(Nc3cccc(C(F)(F)F)c3)n2)c1)C1CC1,109
13,O=c1c2ccccc2[nH]c(=S)n1CCN1CCC(=C(c2ccc(F)cc2)c2ccc(F)cc2)CC1,104
14,Ic1cccc(CSc2nnc(-c3ccncc3)o2)c1,83
15,O=C1NC(=O)/C(=C/c2ccc3c(c2)OC(F)(F)O3)S1,112
16,Cc1ccc(NC2=CC(=O)c3sc(C)nc3C2=O)cc1,87
17,CC(=O)O/N=C1\C(=C2\C(=O)Nc3cc(Br)ccc32)Nc2ccccc21,92
